# Laboratory results taken from PubChem BioAssay (NCI).
# Compounds without any hit were thinned out: in the full panel of roughly 83,000, 20% have a hit.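 Testing used 96-well plates and a 48-hour single-concentration exposure. Example: -40 means 40% of the starting cells died.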 Values without a mark were called inactive. The source made the active and inactive calls. Rule for the calls: active = growth percent below 10; inactive = the rest.
# How the values were obtained:
# Assay in all cases: NCI-60 one-dose screen, 48 h (100 = growth as untreated, 0 = no growth, -100 = all killed)
# [1] = test system: SR leukemia; conditions: 10 µM unless noted
# [2] = test system: OVCAR-8 ovarian; conditions: 10 µM unless noted
# [3] = test system: OVCAR-5 ovarian; conditions: 10 µM unless noted
# [4] = test system: OVCAR-4 ovarian; conditions: 10 µM unless noted
# [5] = test system: SK-OV-3 ovarian; conditions: 10 µM unless noted
# [6] = test system: IGROV1 ovarian; conditions: 10 µM unless noted
# [7] = test system: OVCAR-3 ovarian; conditions: 10 µM unless noted
# [8] = test system: NCI/ADR-RES ovarian; conditions: 10 µM unless noted
# [9] = test system: T-47D breast; conditions: 10 µM unless noted
# [10] = test system: BT-549 breast; conditions: 10 µM unless noted
# [11] = test system: MDA-MB-435 melanoma; conditions: 10 µM unless noted
# [12] = test system: SW-620 colon; conditions: 10 µM unless noted
# [13] = test system: MCF7 breast; conditions: 10 µM unless noted
# [14] = test system: HCT-116 colon; conditions: 10 µM unless noted
# [15] = test system: HCC-2998 colon; conditions: 10 µM
# [16] = test system: KM12 colon; conditions: 10 µM unless noted
# [17] = test system: HS 578T breast; conditions: 10 µM
SMILES,growth [1],growth [2],growth [3],growth [4],growth [5],growth [6],growth [7],growth [8],growth [9],growth [10],growth [11],growth [12],growth [13],growth [14],growth [15],growth [16],growth [17] [%]
C=CC(=O)N(C)[C@H]1C[C@H]2OC(C)(C1OC)n1c3ccccc3c3c4c(c5c6ccccc6n2c5c31)C(=O)NC4 (stereo partly specified),-25.3% (active),3.41% (active),28.9%,42.2%,-21.3% (active),13.7%,-11.1% (active),-1.79% (active),16.5%,-70.4% (active),6.02% (active),10.3%,12.5%,-48.4% (active),-48.1% (active),9.67% (active),
Cc1nc(N)sc1-c1ccnc(Nc2ccc(N3CCOCC3)cc2)n1,2.59% (active),34.2%,42.8%,53.7%,8.94% (active),12.3%,59.6%,61.4%,29.8%,17.3%,67.2%,41.4%,27.2%,26.2%,77.8%,23.7%,
COc1cc(C2CC(c3ccc(Cl)cc3)=NN2c2ccc(Cl)cc2)cc(OC)c1OC (stereo unspecified),98.7%,101%,88.1%,83.2%,98.2%,94.8%,,95.6%,86.1%,95.6%,93.3%,96.6%,89.5%,93.6%,,96.5%,84
C=CC(=O)N1CCC[C@H](n2c(=O)n(-c3ccc(Oc4ccccc4)cc3)c3c(N)ncnc32)C1,74%,65.8%,86.6%,85.3%,3% (active),30.7%,76.4%,74.9%,37.7%,91.9%,101%,97.4%,86.5%,74%,100%,92.1%,
Cc1nc2cc(-c3nn(C(C)C)c4ncnc(N)c34)ccc2o1,-0.778% (active),-29.1% (active),-11.3% (active),-27.4% (active),-40.9% (active),-39% (active),2.45% (active),-22.5% (active),-39.9% (active),-14.5% (active),-20.5% (active),2.48% (active),-4.42% (active),7.77% (active),-8.93% (active),0.531% (active),
CCCC(=O)OCC1OC(n2cnc3c(=S)nc[nH]c32)C(OC(=O)CCC)C1OC(=O)CCC (stereo unspecified),24%,-8.32% (active),46.2%,31.3%,21%,14.7%,22.7%,48.3%,36.5%,45.5%,38%,38.1%,24.2%,35.9%,2.11% (active),43.3%,
CC(=O)NCC(=O)N1[C@@H]2CC[C@H]1c1ccc(Nc3ncc(C(F)(F)F)c(NC4CCC4)n3)cc12,2.18% [2.5 µM] (active),55.3% [2.5 µM],32.4% [2.5 µM],64.4% [2.5 µM],15.9% [2.5 µM],31.5% [2.5 µM],67.8% [2.5 µM],59.7% [2.5 µM],88.4% [2.5 µM],36.3% [2.5 µM],39.9% [2.5 µM],,25.1% [2.5 µM],13.4% [2.5 µM],,3.64% [2.5 µM] (active),
Oc1ccc(/C=N/Nc2nnc(N/N=C/c3ccc(O)cc3O)c3ccccc23)c(O)c1,-26.1% (active),-60% (active),1.16% (active),-9.22% (active),-15.4% (active),-2.51% (active),-34.1% (active),-11.1% (active),-53.2% (active),-23.6% (active),-6.07% (active),-1.28% (active),-57.2% (active),-44.1% (active),,-73.2% (active),
COc1cnc2c(c1)C(=O)c1c-2n(CCCN2CCC(N)CC2)c(=O)c2cc([N+](=O)[O-])ccc12,2.78% (active),42.4%,,60.4%,30.4%,56%,79.7%,76%,46.6%,76.7%,85.9%,37.2%,25.3%,36.4%,69.3%,44.6%,81.4
O=C1C=CC2(NN=C(c3ccccc3)N2c2ccc(Cl)cc2)c2cccc(O)c21 (stereo unspecified),36.8%,43.4%,47.6%,43.3%,102%,66.7%,13.5%,45.1%,87.2%,33.5%,-91.5% (active),52.5%,45.4%,26.1%,64.4%,58.6%,
